Marburg entry inh: Marburg virus entry inhibition; Marburg virus pseudotyped entry inhibition, cell reporter; Potency, µM (doses to about 37.8 µM), hits mostly inhibitors; actives 1.8% (n = 300,000); AID 540276; calls by dose curve; tested in HEK293 cells
Cycloheximide cs: counter-screen hit for Shiga toxin inhibitors, cycloheximide; cell reporter, cycloheximide protein synthesis inhibition counterscreen; max response, %; actives 12% (n = 300,000); in the data active = max response mostly above about 13%, no sharp cut-off; inactive = mostly below about 14%; note: read at 38.3 µM for the half of the compounds with a filed dose
Lassa entry inh: inhibitors of Lassa virus binding or cell entry; Lassa virus pseudotype entry inhibition, cell reporter; Potency, µM (series often up to 37.9 µM), usual class: inhibitors; actives 1.2% (n = 300,000); calls by dose curve; tested in HEK293 cells; note: nearly all actives have a fitted effect of over 50% in size
Shiga inhibitor: blocks Shiga toxin action in Vero cells; Vero cells, Shiga toxin protein synthesis inhibition reporter; inhibition, % at 38.7 µM; actives 9.2% (n = 290,000); AID 2315; in the data active = inhibition mostly above about 28%, no sharp cut-off; inactive = mostly below about 43%
Large screens that a line does not name were inactive. Hits are enriched below; roughly 12% of the tested compounds scored in any of these assays.

S=C(NCCc1ccccn1)Nc1ccc(Cl)cc1	Marburg entry inh inconclusive, Cycloheximide cs 39, Shiga inhibitor 48
COc1ccc(-c2cc(C(=O)NCc3cccs3)no2)cc1	Cycloheximide cs 23, Shiga inhibitor 60 (no result: Marburg entry inh, Lassa entry inh)
COc1ccc(CC(=O)O/N=C(\N)Cc2cccc3ccccc23)cc1	none
Cc1ccc(S(=O)(=O)N/N=C/c2ccc(O)cc2O)cc1[N+](=O)[O-]	Cycloheximide cs 18, Shiga inhibitor 58
Cc1ccc(-n2nc3ccc(NC(=O)c4cccc([N+](=O)[O-])c4C)cc3n2)cc1	Marburg entry inh inconclusive, Cycloheximide cs 28
COc1ccc(CNC(=O)c2cc(-c3cccs3)on2)cc1	Cycloheximide cs 19
COc1ccc(NC(=O)N2CCN(C(=O)C(Cc3ccc(F)cc3)NC(C)=O)CC2)cc1 (configuration not stated)	Cycloheximide cs 9.7, Lassa entry inh inconclusive
O=C(CSc1nnc(NC(=O)c2cccc(F)c2)s1)NCc1ccco1	none
COCC(C)n1c(C)cc(C(=O)CSc2ncccn2)c1C (configuration not stated)	Cycloheximide cs 36, Shiga inhibitor 72
COc1cccc(OCc2nc3ccccc3[nH]2)c1	Cycloheximide cs 36, Shiga inhibitor 93 (no result: Marburg entry inh, Lassa entry inh)
CCc1c(C)nc2[nH]nc(-c3ccccc3C)n2c1=O	none
COC(=O)c1cn(C(=O)c2cc(Br)ccc2Cl)c2ccccc12	none (no result: Marburg entry inh, Lassa entry inh)
COc1ccc(NC(=O)COC(=O)CO/N=C(\C)c2ccc3c(c2)OCO3)cc1S(N)(=O)=O	none (no result: Cycloheximide cs, Shiga inhibitor)
Cc1nc2c(c(=O)n1CCC1=CCCCC1)c1nc3ccccc3nc1n2/N=C/c1ccccc1	Lassa entry inh inconclusive
O=C(NCCNC(=O)c1ccc(Cl)cc1Cl)c1ccco1	none
CCN1CCS/C1=C/C=C/C1=[N+](CC)CCS1	Marburg entry inh 2.5µM, Lassa entry inh inconclusive
CC(=O)N1CCC(C(=O)NC2CC(C)(C)Cc3c2cnn3-c2ccc(F)cc2)CC1 (configuration not stated)	none
C=CCn1c(SCC(=O)c2cc(C)n(C(C)COC)c2C)nc2sc(C)c(C)c2c1=O (configuration not stated)	Lassa entry inh 9.2µM
Cc1ccc(S(=O)(=O)N/N=C/c2cc([N+](=O)[O-])ccc2O)cc1[N+](=O)[O-]	Marburg entry inh inconclusive
Cc1ccc(C)c(OCc2cc(C(=O)N3CCOCC3)no2)c1	Cycloheximide cs 49, Shiga inhibitor 58 (no result: Marburg entry inh, Lassa entry inh)
O=C(CN1C(=O)S/C(=C\c2ccc(O)cc2)C1=O)c1ccccc1	Cycloheximide cs 36.4, Shiga inhibitor 19.6
COc1cc(OC)cc(-c2nnc3n2N=C(c2ccccc2OC)CS3)c1	none (no result: Marburg entry inh, Lassa entry inh)
O=C(NCc1ccccc1Cl)c1ccc(-c2ccccc2)cc1	Cycloheximide cs 22, Shiga inhibitor 47
CCOc1ccc(N(CC(=O)Nc2ccc(OC)cc2)S(=O)(=O)c2ccc(Cl)cc2)cc1	none (no result: Marburg entry inh, Cycloheximide cs, Shiga inhibitor)
C=CCNC(=O)C1CCC(=O)N1S(=O)(=O)c1ccc(C)cc1 (configuration not stated)	none
COc1ccccc1OCCNC(=O)c1ccc(Br)cc1	Marburg entry inh inconclusive, Cycloheximide cs 36, Shiga inhibitor 62
COc1cc(/C=N/NS(=O)(=O)c2ccc(C)c([N+](=O)[O-])c2)ccc1O	Cycloheximide cs 36, Shiga inhibitor 122
O=C(NCc1ccccn1)c1ccc(OC2CCN(Cc3ccc(CO)o3)CC2)cc1	none
O=C(Nc1cccc(O)c1)c1noc2c1CCCCC2	Marburg entry inh inconclusive, Lassa entry inh inconclusive
CC(C)(c1ccccc1)c1ccc(OCC(O)CNC2CCN(Cc3ccccc3)CC2)cc1 (configuration not stated)	Marburg entry inh inconclusive (no result: Lassa entry inh)
CCOC(=O)C1CCC(CN(Cc2ccc(Cl)cc2)S(=O)(=O)c2ccc(Br)cc2)CC1 (configuration not stated)	none (no result: Marburg entry inh, Cycloheximide cs, Shiga inhibitor)
CCOC(=O)CNC(=O)CNC(=O)c1ccc(OC(C)C)cc1	Cycloheximide cs 24 (no result: Marburg entry inh, Lassa entry inh)
O=C(CSc1ccc2ccccc2n1)c1ccccc1	Cycloheximide cs 52.7, Shiga inhibitor 90.1
COc1ccccc1N1CCN(c2nc(-c3ccccc3)cc(C(F)(F)F)n2)CC1	none
O=C(COc1ccc(Cl)cc1Cl)N1CCCN(C(=O)COc2ccc(Cl)cc2Cl)CC1	Marburg entry inh inconclusive
Cc1ccc(OCC(O)CNC2CCCC2)c(C)c1 (configuration not stated)	none (no result: Marburg entry inh, Lassa entry inh)
CCN(C(=O)CSc1nnnn1-c1ccccc1)C1CCS(=O)(=O)C1 (configuration not stated)	Marburg entry inh inconclusive
Cc1cc(Nc2ccc(Br)cc2F)n2nc(C)nc2n1	none (no result: Marburg entry inh, Lassa entry inh)
Cc1ccc(SCC(Cc2ccccc2)N2CCN(CC(C)C)CCC2=O)cc1 (configuration not stated)	Shiga inhibitor 50 (no result: Marburg entry inh, Lassa entry inh)
O=C(Nc1ccccc1O)c1ccccc1O	Marburg entry inh inconclusive, Cycloheximide cs 32, Lassa entry inh inconclusive, Shiga inhibitor 53
O=C(Nc1nccs1)c1ccc(Br)cc1	Cycloheximide cs 27, Shiga inhibitor 133 (no result: Marburg entry inh, Lassa entry inh)
O=C(CCCOc1ccc(Cl)cc1Cl)N1CCC2(CC1)OCCO2	Cycloheximide cs 16.8
O=C(Nc1c(Cl)cccc1Cl)c1cc(-c2ccco2)on1	Marburg entry inh inconclusive
COc1ccc(CC(=O)NC(C)c2nnc(SCC(=O)c3ccc(OC)cc3)n2C)cc1 (configuration not stated)	none
COC(=O)c1cc2c(s1)-c1ccccc1OC2	Cycloheximide cs 28, Shiga inhibitor 64 (no result: Marburg entry inh, Lassa entry inh)
COc1ccccc1N(C)S(=O)(=O)c1ccc(Cl)c(C(=O)OCc2c(C)noc2C)c1	Marburg entry inh inconclusive, Lassa entry inh 11.2µM
COc1ccc(Cn2c(CCC(=O)NCCC(C)C)nc3ncccc3c2=O)cc1	none
CC(C)c1nnc(NC(=O)c2nc(S(=O)(=O)Cc3ccc(F)cc3)ncc2Cl)s1	Marburg entry inh inconclusive, Cycloheximide cs 59, Lassa entry inh inconclusive, Shiga inhibitor 98
CCOc1ccc(N2CC(NC(=O)c3ccc(S(=O)(=O)N4CCCCC4)cc3)CC2=O)cc1 (configuration not stated)	none (no result: Marburg entry inh, Cycloheximide cs, Shiga inhibitor)
CCC(=O)N1CCN(c2ccc(NC(=O)c3ccco3)cc2)CC1	Cycloheximide cs 28, Shiga inhibitor 31
O=C(Nc1nc2ccc(SC(F)F)cc2s1)c1ccc(NS(=O)(=O)c2ccc(F)c(F)c2)cc1	Cycloheximide cs 41, Shiga inhibitor 79
Cc1ccc(Sc2ncccc2C(=O)NCC(c2ccc(F)cc2)N2CCOCC2)cc1C (configuration not stated)	none (no result: Cycloheximide cs, Shiga inhibitor)
N/C(=N\OC(=O)/C=C/c1ccccc1)c1ccncc1	Cycloheximide cs 21.4, Shiga inhibitor 70.7 (no result: Marburg entry inh, Lassa entry inh)
O=C(O)CCC(=O)Nc1ccc(/C=C/C(=O)C2CC2)cc1	Cycloheximide cs 29
CCCOc1ccc(/C=N/Nc2ccccn2)cc1OC	Marburg entry inh inconclusive, Cycloheximide cs 50, Shiga inhibitor 88
Cc1ccc(C[C@H]2CC(=O)N(c3ccc4c(c3)OCCO4)C2=O)cc1	none (no result: Cycloheximide cs, Lassa entry inh, Shiga inhibitor)
Cc1ccc(C(C(=O)NCc2ccco2)N(C(=O)CNC(=O)c2cccs2)c2c(C)cc(C)cc2C)cc1 (configuration not stated)	Marburg entry inh inconclusive, Cycloheximide cs 29, Lassa entry inh inconclusive
CCN1CCN(c2cc(C)c3cc(NC(=S)N4CCCCC4)ccc3n2)CC1	Marburg entry inh inconclusive, Cycloheximide cs 21, Lassa entry inh inconclusive
CSc1nsc(SCC(=O)Nc2ccccc2)n1	Marburg entry inh inconclusive, Cycloheximide cs 40
